Molecules are shown by their SMILES. Hit rate of the full screen: of about 4,100 compounds, about 1,600 (39%) were called active. About 25% were inconclusive and are not listed. Calls come from the whole dose curve; as a rule, active = well fitted inhibition curve with a large enough effect; inconclusive = small, poorly fitted or top-dose-only effect; inactive = no such curve, though single readings can be large or run the other way. The list shows a part of the results.
Potency is the fitted concentration of half-maximal effect.

A short description of the assay: qHTS Validation assay for Inhibitors of Plasmodium falciparum Dd2 growth in vitro. Note: nearly all actives have a fitted effect of over 70% in size. Particulars: P. falciparum Dd2 in RBCs, SYBR Green growth, 72 h; series mostly up to 28.7 µM. Put shortly: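 P. falciparum Dd2-infected red blood cells (2.5% hematocrit, 0.3% parasitemia) grown 72 h at 37 °C under 5% O2 with compounds in a titration, 29 uM to 0.5 nM final. Growth read as SYBR Green-1 fluorescence after ~16 h lysis; artesunate 300 nM as positive control.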
A general note: qHTS replaces the single test concentration by a dilution series.
In the case of `CCCCNc1cc(C)nc(NCc2ccccc2)n1`, the Potency was 9.44 µM (active).

In the case of `CC(C)Oc1ccc2c(NC(=O)c3ccn(C)n3)nn(CC(F)(F)F)c2c1`, the Potency result is “inactive”.

As to `CCN(CC)C(=O)c1sc(NC(=O)C(C)Sc2nc(-c3ccccc3)cc(C(F)(F)F)n2)c(C(=O)OC)c1C` (stereo not drawn), the Potency was 0.596 µM (active).

As for `CCc1noc(-c2ccn3c(CNC(=O)COc4cccc(C)c4)nnc3c2)n1`, the Potency result is “inactive”.

Consider `CC(C)C[C@H]1NC(=O)[C@@H]2C[C@@H](NC(=O)CS(=O)(=O)c3ccccc3)CCN2C1=O`, for which the Potency entry was “inactive”.

Turning to `O[C@@H]1CC(CNCC2CCCC2)(COc2ccc(C(F)(F)F)cn2)C[C@@H]1O` (stereo partly drawn), the Potency was 5.31 µM (active).

For `COc1ccc(CCn2c(=N)c(C(=O)NCc3ccco3)cc3c(=O)n4cccc(C)c4nc32)cc1`, the Potency was 1.68 µM (active).

For `Cc1ccc(C(=O)N2CCC3(CC2)N(c2ccccc2)C(=O)CS3(=O)=O)c(C)c1`, the Potency result was “inactive”.

As for `O=C(c1ccco1)N1CCCN(c2cc(-c3ccc(Br)cc3)[nH]n2)CC1`, the Potency result was “inactive”.

With `O=C(c1ccncc1)N1CCC(Cc2nc(-c3ccccc3)n[nH]2)CC1`, the Potency entry is “inactive”.

`Cn1c(=O)c2ccnn2c2ccc(C(=O)NCCN3CCC(N4CCCCC4)CC3)cc21`: the Potency entry is “inactive”.

As for `CN(C)CCNC(=O)c1nc2nc(-c3ccccc3)c(-c3cccc(F)c3)cc2n1C`, the Potency was 19.3 µM (active).

With `COCCNc1cc(N2CCN(C3CCCCC3)CC2)c2noc3c2c1C(=O)c1ccccc1-3`, the Potency was 15 µM (active).

For the compound `Cc1ccc(NC2=C(c3ccc(C(F)(F)F)cc3)C(=O)c3ccccc32)cc1C`, the Potency was 2.11 µM (active).

For `Cc1ccc(NC(=O)C2CCN(S(=O)(=O)c3ccc4[nH]c(=O)ccc4c3)CC2)cc1C`, the Potency result is “inactive”.

As for `O=C(NCc1cccs1)c1ccc(CN2C(=O)NC3(CCS(=O)(=O)CC3)C2=O)cc1`, the Potency result is “inactive”.

Take `CN(C)C(=O)C1CN(C(=O)NC2CCCCC2)CC12CCOCC2` (stereo not drawn): the Potency entry was “inactive”.

Consider `CCn1c(SCC(=O)NNC(=O)Cc2ccccc2)nnc1-c1ccncc1`, for which the Potency result is “inactive”.

As for `Cc1ccccc1NC(=O)c1c(C)oc2ccc(O)c(CN(C)Cc3ccccc3)c12`, the Potency was 2.37 µM (active).

Consider `C/C(=N\NC(=O)c1ccccc1OCc1ccc(F)cc1)c1ccccn1`, for which the Potency is 4.73 µM (active).

`CNC(=O)[C@@H]1CN(Cc2cc(C(F)(F)F)ccc2Cl)C[C@H]1CO`: the Potency entry was “inactive”.

For the compound `Cc1cc(Nc2sc(C(=O)c3ccc(F)cc3)c(N)c2C(=O)Nc2ccc(F)cc2)ccc1Cl`, the Potency was 0.75 µM (active).

Take `COc1ccc(Nc2c(-c3cc(Br)ccc3O)nc3ncccn23)cc1OC`: the Potency is 4.73 µM (active).

As to `Cc1cc(=O)n(CC(=O)NCc2ccccc2Br)c(N(C)Cc2ccccc2)n1`, the Potency result is “inactive”.

Take `c1ccc(Cn2c(Sc3nnnn3-c3ccccc3)nnc2-c2ccccc2)cc1`: the Potency was 7.5 µM (active).

On to `CN(CC1(C)CCOCC1)C(=O)c1ccco1`, for which the Potency entry was “inactive”.

Turning to `CC1=C(C(=O)NCc2ccccn2)C2(CCC(C)CC2)OC1=O` (stereo not drawn), the Potency entry was “inactive”.

Turning to `Cc1ccccc1C(=O)Nc1cccc(-c2nc3cccnc3s2)c1`, the Potency entry is “inactive”.

As for `Cc1nc(N2CCN(C)CC2)c2c3c(sc2n1)CCCC3`, the Potency result is “inactive”.

For `Cc1cc(NC2CCCCC2)nc(NCc2ccccc2)n1`, the Potency was 16.8 µM (active).

As for `COc1ccc(C2C(C(=O)N3CCCCC3)CC(=O)N2c2ccc(OC)cc2)cc1` (stereo not drawn), the Potency is 7.5 µM (active).

For `Cc1cccc(N(C)c2nc3ccccc3c3nnc(C)n23)c1`, the Potency was 1.06 µM (active).

In the case of `Cc1noc(C)c1-c1cc2cc(CN(C)C)oc2c(NCCc2ccccc2)n1`, the Potency is 13.7 µM (active).

Consider `CCO[C@H]1OC(C(=O)N2CCN(Cc3ccc4c(c3)OCO4)CC2)=C[C@@H](c2cn(C(C)=O)c3ccccc23)[C@@H]1CCCO`, for which the Potency was 8.41 µM (active).

Consider `CCN(C(=O)Cn1nc2c3cc(F)ccc3n(Cc3cccc(C)c3)cc-2c1=O)c1cccc(C)c1`, for which the Potency result is “inactive”.

Regarding `Cc1ccccc1Oc1nc(-c2ccccn2)nc2ccccc12`, the Potency is 6.68 µM (active).

In the case of `CCc1noc(-c2cccn3c(CNC(=O)Cc4ccc(Cl)cc4)nnc23)n1`, the Potency result is “inactive”.

As to `CCOC(=O)c1ccc(NC(=O)c2ccco2)cc1`, the Potency entry was “inactive”.

Turning to `CC(C)N(Cc1nc2ccccc2[nH]1)C(C)C`, the Potency entry was “inactive”.

Regarding `CC1Cn2c(nnc2-c2cc3ccccc3cc2O)S1` (stereo not drawn), the Potency is 4.73 µM (active).

Turning to `CN(C)CC1(O)CCC2(CCN(C(=O)c3nccc4ccccc34)CC2)CC1`, the Potency entry is “inactive”.

In the case of `Cc1nc(-c2cccc(Cl)c2)n(CC(=O)Nc2ccc(C(F)(F)F)cc2)c(=O)c1CCO`, the Potency is 13.3 µM (active).

As for `CCn1nccc1C(=O)N1CCC(C(=O)N2CCCCCCNC(=O)CC2)CC1`, the Potency result was “inactive”.

Turning to `Cc1cn2nc(C(=O)NCc3ccccc3Cl)cc2c(=O)[nH]1`, the Potency result was “inactive”.

Turning to `Cc1ccc(C)c(OC(=O)CSc2nnc(-c3cccs3)o2)c1`, the Potency entry was “inactive”.

For the compound `Cc1ccc(Oc2c(CCC(=O)NC(C)C)c(C)nn2-c2ccccc2)cc1`, the Potency result is “inactive”.

Regarding `Cc1ccc2nc(C)cc(Nc3ccc([N+](=O)[O-])cc3)c2c1`, the Potency is 6.68 µM (active).

With `Cc1nc(-c2ccc(F)cc2)n(CC(=O)Nc2cccc(Cl)c2)c(=O)c1CCO`, the Potency was 15 µM (active).

On to `COC(=O)[C@@H]1Cc2c([nH]c3ccccc23)[C@H]2C[C@H](N3CCCCC3)C[C@@H](c3ccccc3F)N21`, for which the Potency was 5.96 µM (active).

For the compound `Cc1ccc(CNC(=O)CN2CCN(Cc3ccc(F)cc3Cl)C2=O)cc1`, the Potency entry was “inactive”.

As for `CN1CCN(c2ccc(-c3noc([C@@H]4CCCN4C4CCCCC4)n3)cn2)CC1`, the Potency is 19.3 µM (active).

In the case of `Cc1cccc(N2CCN(c3nc4ccccc4c4nnc(C)n34)CC2)c1C`, the Potency is 5.31 µM (active).

Regarding `Cc1ccc(C)c(-c2cc3c(=O)n(CCNC(=O)c4ccncc4)ccn3n2)c1`, the Potency entry was “inactive”.

On to `O=C(/C(=C/c1ccc(Cl)cc1)c1nc2ccccc2[nH]1)c1cccs1`, for which the Potency was 2.11 µM (active).

In the case of `CC(C)c1cccc(NC(=O)C2CCN(C(=O)c3ncn4c3COC(c3ccccc3)C4)CC2)c1` (stereo not drawn), the Potency entry was “inactive”.

Turning to `Cc1ccsc1-c1[nH]nc2ncc(-c3ccccc3)nc12`, the Potency result was “inactive”.

`O=C(c1cccc(Cl)c1)N1CCC(c2nc3c(nnn3Cc3ccc(F)cc3F)c(=O)[nH]2)CC1`: the Potency is 5.96 µM (active).

For `COc1cccc(C(=O)N2CCC(N3C[C@H](O)C[C@H]3C(=O)N3CCc4ccccc4C3)CC2)c1`, the Potency is 8.41 µM (active).

In the case of `CN(C)c1cccc(-c2nccc3c(=O)cc(-c4cn[nH]c4)oc23)c1`, the Potency result was “inactive”.

In the case of `C/C(=N\Nc1nc(-c2ccccc2O)nc2ccccc12)c1ccccc1`, the Potency was 0.75 µM (active).

Take `CC(C)c1ccccc1Oc1c(C(F)(F)F)oc2c(CN3CCN(C)CC3)c(O)ccc2c1=O`: the Potency was 0.668 µM (active).

With `C=CCOC(=O)Nc1nc2c(s1)C[C@@H]1[C@](C)(CO)[C@H](O)CC[C@@]1(C)[C@@H]2CC(=O)NC1CCCCC1`, the Potency was 3.76 µM (active).

Consider `CCC(C)(C)n1nnnc1C(c1ccccc1OC)N1CCN(C(=O)c2ccco2)CC1` (stereo not drawn), for which the Potency is 15 µM (active).

Regarding `COc1ccc(S(=O)(=O)N2CCCC(Cc3noc(-c4ccncc4)n3)C2)cc1` (stereo not drawn), the Potency entry was “inactive”.

As for `O=C(c1ccccc1OCC1CCCN(Cc2ccncc2F)C1)N1CCCC1` (stereo not drawn), the Potency is 10.6 µM (active).

As to `O=C1Nc2ccc(-c3ccccc3F)cc2C(=O)N2CCN(C(=O)c3ccccc3)C[C@H]12`, the Potency result was “inactive”.

Take `CCCc1nc2ccc(NC(=O)c3cccs3)cc2c(=O)n1Cc1ccc(Cl)cc1`: the Potency was 8.41 µM (active).

On to `CC(=O)Nc1cc(-c2ccccc2)ccc1O`, for which the Potency was 4.73 µM (active).

As to `COc1ccc(-c2cc(C[C@@H]3CC[C@H](O)[C@@H](CNCc4ccccc4OC)O3)no2)cc1`, the Potency was 3.44 µM (active).

Take `OC(COc1ccccc1CNCCc1ccccc1)CN1CCSCC1` (stereo not drawn): the Potency is 2.11 µM (active).

In the case of `COc1cc2nc(NCCc3cccc(C)c3)n3nc(-c4ccccc4)nc3c2cc1OC`, the Potency is 0.842 µM (active).

As to `COc1cccc(CNC(=O)Cn2c(SCC(=O)Nc3ccc(F)cc3)nc3ccccc32)c1`, the Potency result is “inactive”.

As for `O=C(NCc1ccc2c(c1)OCO2)c1cnc2c(c1)N([S+](=O)([O-])c1cccnc1)CCC2`, the Potency entry was “inactive”.

On to `Cc1ccc(/C=N/Nc2cc(C)nc(NCc3ccccc3)n2)cc1`, for which the Potency was 5.31 µM (active).

With `Cc1cc(C)c(CN2C(=O)c3ccccc3S(=O)(=O)c3ccc(C(=O)OCC4CCCO4)cc32)c(C)c1` (stereo not drawn), the Potency is 6.68 µM (active).

As to `O=C(c1ccc2nc[nH]c2c1)N1CCCN(c2cc(-c3ccc(Cl)cc3)[nH]n2)CC1`, the Potency result was “inactive”.

For `Cc1noc(C)c1S(=O)(=O)N1CCCN(Cc2ccncc2)C(c2ccccc2)CC(=O)NCC1` (stereo not drawn), the Potency is 7.5 µM (active).

`N=c1c2c(n(Cc3ccc(F)cc3)c3c1CCC3)CCCC2`: the Potency is 2.99 µM (active).

In the case of `COc1ccc(CNC(=O)Cn2c(SCC(=O)N(C)c3ccccc3)nc3ccccc32)cc1`, the Potency result is “inactive”.

Regarding `COc1ccc(-c2cc(N3CCN(C(=O)c4c[nH]c5ccccc45)CC3)n[nH]2)cc1`, the Potency was 15 µM (active).

Consider `Cc1cccn2c(=O)c3cc(C(=O)NC(C)c4ccccc4)c(=N)n(CCOCCO)c3nc12` (stereo not drawn), for which the Potency was 10.6 µM (active).

Consider `CCCOc1ccc(-c2nonc2NC(=O)c2cc(OC)c(OC)c(OC)c2)cc1OCCC`, for which the Potency is 5.96 µM (active).

As for `CN(C1CCOCC1)C1CCN(C(=O)c2cccc(Cl)c2)CC1`, the Potency entry is “inactive”.

Regarding `S=c1[nH]cc(-c2ccc(Cl)cc2)n1-c1ccccc1`, the Potency entry is “inactive”.

As for `CC(C)C[C@@H](NC(=O)[C@@H](O)[C@H](N)Cc1ccccc1)C(=O)O`, the Potency was 2.99 µM (active).

Regarding `O=C1Cc2c(-c3ccc(Oc4ccccc4)cc3)n[nH]c2CN1Cc1ccccc1F`, the Potency entry is “inactive”.

For the compound `Cc1ccc(NC(=O)c2cnc(-c3ccccc3)nc2-c2ccncc2)c(Br)c1`, the Potency was 9.44 µM (active).

Turning to `COCc1ccc2c(c1)c(OC(C)(C)C(=O)N1CCN(CCO)CC1)nn2Cc1ccccc1`, the Potency is 9.44 µM (active).

Regarding `CCOc1ccc(-c2cc3c(=O)n(CCNC(=O)c4ccccc4OC)ccn3n2)cc1`, the Potency entry was “inactive”.

Turning to `Oc1ccc(Cl)cc1CNCc1ccc(C(F)(F)F)cc1`, the Potency is 4.22 µM (active).

`COc1cccc(NC(=O)c2cccc3c(=O)c4c([nH]c23)CCCC4)c1`: the Potency is 2.99 µM (active).

As for `O=C(Nc1cccc(Oc2ccc(C(=O)O)c(C(=O)O)c2)c1)c1ccc(-c2ccccc2)cc1`, the Potency result is “inactive”.

As to `O=C(Cc1cccc(F)c1)N1CCC(Oc2ccccc2-c2nc(C3CC3)no2)C1` (stereo not drawn), the Potency result is “inactive”.

In the case of `Cc1ccc(C(=O)Nc2sc3c(c2C(=O)O)CCCCC3)o1`, the Potency result is “inactive”.

Turning to `Cc1ccc(S(=O)(=O)Nc2cc(C)cn(Cc3ccc(F)cc3)c2=O)cc1`, the Potency result was “inactive”.

For `Cc1ccc(C(=O)N2CCCCCCNC(=O)[C@@H]3CCC[C@@H]32)s1`, the Potency entry was “inactive”.

`Oc1ccc(Nc2ccnc3cc(Cl)ccc23)cc1`: the Potency is 1.68 µM (active).

With `CCOC(=O)C1=Nc2ccccc2C1=[N+]=[N-]`, the Potency was 4.22 µM (active).
